Experimental data: the supplement of paper PMC11732987, “Enantioselective OTUD7B fragment discovery through chemoproteomics screening and high-throughput optimisation” (Communications Chemistry, 2025)

These molecules were tested against USP14 (UniProt P54578) (assay: log2 ratio of Biotin-Ahx-Ub-VS probe labelling (fragment/DMSO); higher = less target engagement (more negative = stronger competition), active = hit call of the paper (q ≤ 0.05, log2 ratio ≤ -1)). Details: compound concentration: 200 uM; treatment time: 3 h.
Sequence of USP14 (P54578 whole entry, the tested form may be a part): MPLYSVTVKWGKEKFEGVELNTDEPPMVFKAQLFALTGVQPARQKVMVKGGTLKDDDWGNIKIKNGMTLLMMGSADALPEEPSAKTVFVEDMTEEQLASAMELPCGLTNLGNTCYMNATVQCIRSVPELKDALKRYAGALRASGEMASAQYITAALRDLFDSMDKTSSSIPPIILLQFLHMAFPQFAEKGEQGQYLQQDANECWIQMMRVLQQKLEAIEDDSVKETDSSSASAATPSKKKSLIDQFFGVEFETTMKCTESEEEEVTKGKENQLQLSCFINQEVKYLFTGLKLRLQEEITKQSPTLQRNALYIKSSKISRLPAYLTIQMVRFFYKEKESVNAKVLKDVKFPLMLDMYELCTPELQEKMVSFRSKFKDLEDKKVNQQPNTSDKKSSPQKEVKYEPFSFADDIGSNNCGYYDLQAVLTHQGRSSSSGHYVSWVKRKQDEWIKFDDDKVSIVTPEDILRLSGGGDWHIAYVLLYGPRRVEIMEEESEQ
Procedure: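 Competitive ABPP in HEK293T cell lysate. Lysates were treated with each chloroacetamide fragment at 200 µM for 3 h, then with Biotin-Ahx-Ub-VS (0.5 µM, 1 h), NeutrAvidin-enriched and analysed by diaPASEF LC-MS/MS. Protein LFQ was median-normalised; average log2 ratio is fragment/DMSO from an unpaired t-test (n=3 treated, n=44 DMSO). Hits: q ≤ 0.05, log2 ratio ≤ -1, unique peptides ≥ 2.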

Row | Structure (SMILES) | log2 ratio of Biotin-Ahx-Ub-VS probe labelling
1 | O=C(CCl)N1CCC(C(=O)N2CCCC2)CC1 | -0.0629 (inactive)
2 | O=C(CCl)Nc1ccc(N2CCCC2=O)cc1 | -0.139 (inactive)
3 | O=C(CCl)NC1CCC(C(F)(F)F)CC1 (stereo not given) | -0.454 (inactive)
4 | Cc1n[nH]c(=O)c2c(NC(=O)CCl)oc(C)c12 | 0.0281 (inactive)
5 | Cc1cccc(N2CCC(NC(=O)CCl)C2=O)c1 (stereo not given) | -0.345 (inactive)
6 | O=C(CCl)N1CCOC2(CCC2)CC1 | -0.247 (inactive)
7 | Cc1ccc(-c2nnc(C)[nH]2)c(NC(=O)CCl)c1 | -0.203 (inactive)
8 | Cc1cccc(C(CNC(=O)CCl)N2CCOCC2)c1.Cl (stereo not given) | 0.0229 (inactive)
9 | COc1ccc(Cl)cc1NC(=O)CCl | -0.655 (inactive)
10 | O=C(CCl)N1CCOCCC1c1ccccc1 (stereo not given) | -0.111 (inactive)
11 | Cc1ccc(N(C(=O)CCl)C2C=CS(=O)(=O)C2)cc1 (stereo not given) | -0.0859 (inactive)
12 | O=C(CCl)N[C@H]1CC[C@@H](CO)CC1 | -0.814 (inactive)
13 | Cl.O=C(CCl)N1CCn2ncc(O)c2C1 | -0.588 (inactive)
14 | CN(Cc1nc2ccccc2[nH]1)C(=O)CCl.Cl | 0.0145 (inactive)
15 | O=C(CCl)N1CCCC1c1ccsc1 (stereo not given) | -0.248 (inactive)
16 | Cc1cc(Cl)ccc1NC(=O)CCl | -0.0914 (inactive)
17 | O=C(CCl)NCc1ccc(N2CCOCC2)c(F)c1 | 0.1 (inactive)
18 | Cc1nc(CN2CCN(C(=O)CCl)CC2)cs1 | -0.431 (inactive)
19 | Cl.Cn1ncc2c1CC(NC(=O)CCl)CC2 (stereo not given) | 0.136 (inactive)
20 | Cc1ccc(C)c(Oc2ccc(CNC(=O)CCl)cn2)c1.Cl | -0.371 (inactive)

Row | Structure (SMILES) | log2 ratio of Biotin-Ahx-Ub-VS probe labelling
21 | O=C(CCl)N1CCC(S(=O)(=O)c2ccc(F)cc2)CC1 | -0.0146 (inactive)
22 | NC(=O)C(Cc1ccccc1)NC(=O)CCl (stereo not given) | -0.156 (inactive)
23 | CN(C)C(=O)c1ccc(NC(=O)CCl)cc1 | -0.162 (inactive)
24 | Cc1ncc2c(n1)CCN(C(=O)CCl)C2 | -0.161 (inactive)
25 | C[C@H]1CN(C(=O)CCl)CCN1C(=O)c1cnn(C)c1.Cl | -0.0358 (inactive)
26 | O=C(CCl)N1CCN2C(=O)CCC2C1 (stereo not given) | 0.0904 (inactive)
27 | CC1CCc2onc(CNC(=O)CCl)c2C1 (stereo not given) | 0.328 (inactive)
28 | CS(=O)(=O)c1ccc(CNC(=O)CCl)cc1 | -0.204 (inactive)
29 | Cc1noc(N2CCN(C(=O)CCl)CC2)n1.Cl | 0.347 (inactive)
30 | CCCn1nccc1NC(=O)CCl | -0.663 (inactive)
31 | Cc1nc(CNC(=O)CCl)c2ccccn12.Cl | 0.113 (inactive)
32 | Cl.O=C(CCl)N1CCN(Cc2ccccc2)CC1 | -0.745 (inactive)
33 | Cc1cccn2cc(CCNC(=O)CCl)nc12.Cl | -0.461 (inactive)
34 | CC(=O)C1CCCCN1C(=O)CCl (stereo not given) | -0.101 (inactive)
35 | O=C(CCl)NCCc1cccc2ccccc12 | 0.0871 (inactive)
36 | O=C(CCl)NC1CCCCNC1=O (stereo not given) | -0.476 (inactive)
37 | Cl.O=C(CCl)NCCc1ncc(F)cc1F | -0.31 (inactive)
38 | CCN(Cc1ccc(C#N)cc1F)C(=O)CCl | -0.392 (inactive)
39 | O=C(CCl)NC1CCC2(CC1)OCCO2 | -0.308 (inactive)
40 | Cc1c(C#N)c(NC(=O)CCl)n(Cc2ccco2)c1C | -0.314 (inactive)
